Screening results as filed in PubChem.
EBV LMP1 NFkB: EBV LMP1-driven NF-kappaB luciferase reporter inhibitors, primary screen, cell-based, luminescence, single point. LMP1-induced NF-kappaB luciferase reporter cells. inhibition, % at 12.5 µM. 350,000 compounds, 0.69% hits. AID 504558, 2011; in the data active means inhibition above about 41%; inconclusive means no clear call, values can overlap the other calls;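 further: 0% = neutral control wells and 100% = reference inhibitor control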
TROY signal inh: inhibitors of TROY-driven NF-kB signaling, primary screen, Q293 LMP1-TROYcd cells, NF-kB luciferase, uHTS; Q293 LMP1-TROYcd NF-kB luciferase reporter, 4 h; AID 1347056, 2019; 360,000 compounds, 0.98% hits; inhibition, % at 10 µM;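 active means compounds whose plate-normalised and pattern-corrected inhibition of the luciferase reporter signal at the single screening dose is 50% or more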
MITF TRPM1 inh: inhibitors of MITF-dependent TRPM1 promoter reporter, primary screen, cell-based, SK-MEL-5, single point, luciferase; SK-MEL-5 TRPM1 promoter luciferase, 24 h; inhibition, % at 12.5 µM; 330,000 compounds, 0.83% hits; AID 488899, 2010;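 active means mean inhibition across replicates of 60% or more, whatever share of single replicates reaches that level; inconclusive means some that reach 60%, reason not given; inactive means mean inhibition across replicates below 60%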
LGR2 inh: inhibitors of bursicon-induced LGR2 CRE-luciferase signal, primary screen, cell-based, HEK293, CRE-luciferase reporter, bursicon stimulation. bursicon-stimulated, 4 h. inhibition, % at 9.99 µM. 380,000 compounds, 0.35% hits;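 active means drop in luminescence signal, shown as inhibition above about 50% in the replicate tests, limit read from the data, passing the limit was not always enough; inconclusive means probably only some replicates passing the limit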;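 further: agonist challenge used bursicon conditioned medium at about half maximal strength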
TWEAK Fn14 block: inhibitors of TWEAK-Fn14 signaling, primary screen, luciferase reporter cells, uHTS. TWEAK-stimulated Fn14 reporter cells, luciferase luminescence, 8 h. inhibition, % at 10 µM. 360,000 compounds, 2% hits. AID 1159606, 2016; in the data active means inhibition above about 50%
MITF TRPM1 HTS: activators of MITF-driven TRPM1 promoter reporter, primary screen, cell-based, SK-MEL-5, luciferase, single point. SK-MEL-5 TRPM1-promoter luciferase, 24 h; % of positive control, neutral wells = 0. activation, % at 12.5 µM. 300,000 compounds, 0.75% hits. AID 588334, 2011;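 active means mean activation of at least 80% with every replicate also reaching 80%; inconclusive means mean reaches 80% but some replicate falls short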;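 further: 0% = neutral control wells and 100% = parthenolide positive control wells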
Active calls of the source: *; u = inconclusive; x = no result shown. Only some compounds are listed: those with a hit (about 3% of all), similar ones and a draw of the others.

SMILES	EBV LMP1 NFkB	TROY signal inh	MITF TRPM1 inh	LGR2 inh	TWEAK Fn14 block	MITF TRPM1 HTS
O=c1c(Cl)c(Cl)cnn1-c1ccccc1	0	-1	88*	104*	91*	-88
CCC(=O)Nc1cccc(SC)c1	-3	-17	-14	-21	99*	12
Cc1sc2ncnc(N3CCCCC3)c2c1C	12	15	-8	2	-1	11
O=C(C1CC(=O)N(c2ccc3c(c2)OCCO3)C1)N1CCN(c2ccccc2)CC1 (stereo not given)	13	28	5	9	64*	-2
Cc1ccccc1NC(=O)c1c([N+](=O)[O-])c(C(C)(C)C)nn1C	55*	9	-5	0	7	5
CCOc1ccc(/C=N/NC(=O)c2[nH]ncc2Br)c(O)c1	3	24	11	u	76*	-10
C=CCOc1ccccc1CNc1cccc(F)c1	-6	3	7	-8	2	-5
COc1ccccc1-c1cn(CC[C@@H]2CC[C@H](NC(=O)c3cnccn3)[C@H](CO)O2)nn1	x	x	x	7	x	x
CCOCCCNCc1ccc(OC)cc1	-1	-11	2	-2	18	-1
CCOc1ccc(C(=O)C(CCC(CN(C)C)C(=O)c2ccc(OCC)cc2)CN(C)C)cc1 (stereo not given)	67*	50*	103*	37	102*	-102
CN=c1sc2c(n1C)C(=O)c1ccccc1C2=O	4	48	93*	-5	89*	-92
CCOC(=O)c1cnc(-n2nc(C)cc2C)nc1NC	-6	-19	-14	x	-3	x
C[C@@H]1CCCCO[C@@H](CN(C)S(=O)(=O)c2ccccc2)[C@H](C)CN([C@@H](C)CO)C(=O)c2cc(NC(=O)C3CCCCC3)ccc2O1	x	x	x	16	x	x
C/C(=N\Nc1ccc(Cl)c(C(=O)O)c1)c1cccc2ccccc12	3	-32	x	7	0	x
Cc1ccc(S(=O)(=O)N(CC(=O)N=Nc2c(O)[nH]c3ccccc23)c2cccc(C)c2)cc1	-1	33	13	21	52*	-12
C/C(=N\NC(=O)c1c(C)nc2ccccn12)c1cccc([N+](=O)[O-])c1	6	20	16	-29	14	-15
O=C1OC(c2ccccc2)(c2cc(Br)c(O)c(Br)c2)c2ccccc21 (stereo not given)	-10	53*	-4	-22	33	6
N/C(=N\OC(=O)/C=C/c1ccccc1)c1ccccn1	9	47	-43	32	56*	49
COc1cccc(NC(=O)C(=S)NC2CCCCC2)c1	-77	-22	-79	23	31	84*
COc1ccccc1NC(=O)N1C[C@H]2[C@@H](c3ccccc31)[C@H](CO)N2Cc1ccccc1F	x	x	x	17	x	x
CC(=O)c1sc(NC(=O)C2(F)C(F)(F)C(F)(F)C(F)(F)C(F)(F)C2(F)F)nc1C	5	62*	46	2	65*	-45
CCOc1ccc2nc(NC(=O)/C=C/c3ccc4c(c3)OCO4)sc2c1	-56	13	5	-2	-12	-4
COc1ccc(COC(=O)C2=C(C)NC(=O)NC2c2ccc(F)cc2)cc1 (stereo not given)	2	33	-4	21	53*	7
C(=Cc1nc2ccccc2o1)c1ccc2c(c1)OCO2	45*	58*	x	81*	86*	x
CC(C)CCN(C(=O)c1ccncc1)c1c(N)n(Cc2ccccc2)c(=O)[nH]c1=O	0	-5	4	x	15	-5
SMILES	EBV LMP1 NFkB	TROY signal inh	MITF TRPM1 inh	LGR2 inh	TWEAK Fn14 block	MITF TRPM1 HTS
O=C(NCc1nc2ccccc2[nH]1)C1=C[C@@H](c2ccc(Br)cc2)C[C@@H](OCc2ccc(CO)cc2)O1	3	11	7	7	22	-9
O=C(NC(=S)Nc1ccc2c(c1)OCCO2)c1ccccc1F	-13	-34	-82	-63	-19	85*
CCOC(=O)c1sc(NC(=O)c2sccc2C)cc1C	-26	-34	-34	x	33	x
C[C@@H]1CN([C@H](C)CO)S(=O)(=O)c2ccc(C3=CCCCC3)cc2O[C@H]1CN(C)Cc1ccccn1	x	x	x	-3	x	x
Cc1noc(C)c1NC(=O)Nc1ccc2c(c1)C(=O)N([C@@H](C)CO)C[C@H](C)[C@H](CN(C)C(=O)C1CCCCC1)OCCCC[C@@H](C)O2	x	x	x	-1	x	x
COc1ccc(-c2nc(CS(=O)CC(=O)NCc3ccc(Cl)cc3)c(C)o2)cc1 (stereo not given)	44*	7	5	-16	-8	-7
Cc1ccc(S(=O)(=O)N2c3ccccc3OCC2c2ccccc2)cc1 (stereo not given)	2	16	7	x	63*	x
COc1cccc2c1C(=O)c1c(O)c3c(c(O)c1C2=O)CC(O)(C(C)=O)CC3OC1CC(N(C)C)C(O)C(C)O1 (stereo not given)	93*	61*	79*	101*	98*	x
CC(C)CCCC(C)CCOC(=O)CN1CCCC1 (stereo not given)	-5	-6	3	-2	68*	x
N/C(=N\OC(=O)c1ccc([N+](=O)[O-])cc1Cl)c1ccccn1	56*	67*	56	95*	94*	-57
COc1ccc2nc(-c3ccccc3)[nH]c2c1	-2	-47	-35	x	31	x
COC(=O)c1cccc(NS(=O)(=O)c2cccs2)c1C	0	-11	-9	-6	7	x
CO[C@H]1CN(C)C(=O)c2cc(NC(=O)C3CCOCC3)ccc2OC[C@@H](C)N(C(=O)c2ccccc2)C[C@H]1C	x	x	x	-7	x	x
CN(C)C(=O)C[C@@H]1C[C@@H]2c3cc(NC(=O)Nc4ccccc4)ccc3O[C@@H]2[C@@H](CO)O1	x	x	x	-1	x	x
O=C(CNC(=O)c1ccc(Br)cc1)NC1CC1	-5	3	-5	-14	-20	4
O=C(Nc1ccc(Br)cc1)c1cccc(S(=O)(=O)Nc2cnc3ccccc3c2)c1	12	43	10	0	51*	-12
c1ccc(-c2ncc(CSc3nncn3-c3ccccc3)s2)cc1	-15	-4	-5	-6	3	2
C[C@@H]1CN([C@H](C)CO)C(=O)c2cc(C3=CCCCC3)cnc2O[C@H]1CN(C)S(C)(=O)=O	x	x	x	-1	x	x
CC(=O)N1Cc2cc(C(=O)NCC(F)(F)F)nc(-c3cccc(-c4cncnc4)c3)c2[C@H]1CCO	x	x	x	-21	x	x
COC(=O)N1C(=O)[C@@](c2ccccc2)(C2CCCC2)N1C(=O)OC	0	42	30	x	71*	-30
CO[C@H]1CN(C)C(=O)c2cc(NS(=O)(=O)c3ccc(Cl)cc3)ccc2OC[C@H](C)NC[C@@H]1C	x	x	x	-54	x	x
O=C(CN(C(=O)c1ccc(Cl)cc1)C1CCCCC1)Nc1ccc(Cl)c([N+](=O)[O-])c1	5	35	0	19	51*	-3
COC(=O)Cc1c(C)c2ccc(OCC(=O)N(C)C)cc2oc1=O	-2	7	-15	x	-7	9
COCC(=O)Nc1ccc2c(c1)C(=O)N(C)C[C@@H](OC)[C@@H](C)CN(Cc1cccnc1)[C@H](C)CO2	x	x	x	-3	x	x
